About 79,000 compounds went through this panel and 15% of them were active in at least one assay; those are over-represented in the sample as a whole. Values without a mark were called inactive. The source made the active and inactive calls. Rule as the data show it: active = growth inhibition above about 70%; inactive = the rest.

A short description of assay [1]: NCI Yeast Anticancer Drug Screen. Data for the rad50 strain (AID 155).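 Also: 0% = growth of vehicle-only cultures of the same strain.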 The settings on record: S. cerevisiae rad50 strain growth inhibition; at 50.0 µM; active compounds read high. In outline:
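Cells are treated with compound, grown, and their growth is then scored against vehicle-only cultures of the same repair-deficient yeast strain.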

Assay [2] in a line: NCI Yeast Anticancer Drug Screen. Data for the mec2-1 strain (AID 157). The settings on record: S. cerevisiae mec2-1 strain, at 50.0 µM, active compounds read high. In outline: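 Mutant yeast (mec2-1) grown with compound; growth inhibition relative to vehicle control reported.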
Assay [3] is described as follows: NCI Yeast Anticancer Drug Screen. Data for the sgs1 mgt1 strain (AID 161).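 Also: 0% = growth of cultures given vehicle only.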 The settings on record: S. cerevisiae sgs1 mgt1 strain, at 50.0 µM, active compounds read high. In outline: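 Yeast cells carrying a defined DNA-repair defect were exposed to test compounds. Growth inhibition was measured relative to vehicle-treated controls.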
A short description of assay [4]: NCI Yeast Anticancer Drug Screen. Data for the cln2 rad14 strain (AID 165).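 Also: 0% = growth equal to vehicle treated cultures.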 The settings on record: S. cerevisiae cln2 rad14 strain, at 50.0 µM, active compounds read high. Summed up:
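Readout is yeast growth inhibition versus vehicle-treated controls, using a strain with cln2 and rad14 alterations exposed to compound.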

Assay [5] can be described thus: NCI Yeast Anticancer Drug Screen. Data for the bub3 strain (AID 167). The note with it: S. cerevisiae bub3 mutant strain, at 50.0 µM, active compounds read high. In outline:
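Part of a panel of yeast mutants defective in DNA damage repair or cell cycle regulation. Each strain is grown with compound, and inhibition is calculated relative to solvent-treated cultures.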

Assay [6] can be described thus: NCI Yeast Anticancer Drug Screen. Data for the mlh1 rad18 strain (AID 175). The settings on record: S. cerevisiae mlh1 rad18 strain growth inhibition; at 50.0 µM; active compounds read high. Summed up: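 Genetically defined yeast (DNA repair-deficient) exposed to compounds; growth inhibition determined relative to vehicle.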

`C(=N/OC(c1ccccc1)(c1ccccc1)c1ccccc1)/c1ccccc1`: the growth inhibition is 13.7% in assay [1]; 24.2% in assay [2]; 6.2% in assay [3]; 7.8% in assay [4]; 15.8% in assay [5]; 6.45% in assay [6].

Take `O=C(N/N=C\c1ccc(Cl)cc1)Nc1ccc2ccccc2c1`: the growth inhibition is 2.9% in assay [1]; 11.1% in assay [2]; 4.35% in assay [3]; 12.9% in assay [4]; 20% in assay [5]; 29.1% in assay [6].

Regarding `NC(CO)C(=O)NCC(=O)O` (stereo not given), the growth inhibition is -29.5% in assay [1]; 5.75% in assay [2]; -30.2% in assay [3]; -79.5% in assay [4]; -18.2% in assay [5]; -23.9% in assay [6].

As for `COC(=O)C1(CCCCCBr)CCCCCCCCCCC1=O` (stereo not given), the growth inhibition in assay [1] is -8.6%; in assay [2] it was -15.4%; in assay [3], 24.1%; in assay [4], 12.7%; in assay [5] it was -25%; in assay [6] it was -34.5%.

Regarding `CCN(CC)CCSc1ccnc2cc(Cl)ccc12`, the growth inhibition in assay [1] is 16.3%; in assay [2] it was 23.1%; in assay [3], 52.8%; in assay [4] it was 47.5%; in assay [5] it was 36%; in assay [6], 21.8%.

With `CCOCN1COCN(C)C1=O`, the growth inhibition in assay [1] was 8.1%; in assay [2], -6.55%; in assay [3], -6.45%; in assay [4], 13.3%; in assay [5], 20.1%; in assay [6] it was 3.95%.

For the compound `CC(=O)Nc1ccccc1OC(=O)c1ccccc1`, the growth inhibition in assay [1] is 4.4%; in assay [2], -4.4%; in assay [3], 2.6%; in assay [4], 11.9%; in assay [5], 1.8%; in assay [6] it was -2.5%.

Take `N#CNC(=NCC1CCCO1)Nc1cccnc1` (stereo not given): the growth inhibition in assay [1] was 2.9%; in assay [2], -9.8%; in assay [3], -26.4%; in assay [4], -23.4%; in assay [5], 23.9%; in assay [6], -2.35%.

For the compound `CC(C)Nc1nc(N)nc2nc(-c3ccc(Cl)cc3)c(-c3ccc(Cl)cc3)nc12`, the growth inhibition in assay [1] was -8.7%; in assay [2], -2.5%; in assay [3] it was -6.85%; in assay [4] it was -17.4%; in assay [5] it was 8%; in assay [6], 8%.

Consider `O=C(O)c1cc(=O)[nH]c(=S)[nH]1`, for which the growth inhibition in assay [1] is -18.6%; in assay [2], 5.65%; in assay [3], -19.5%; in assay [4] it was 8.05%; in assay [5] it was -9.25%; in assay [6], -15.6%.

For `CCCC(=O)Nc1cc(C(=O)N2C[C@H]3C[C@@]34C2=CC(=O)c2[nH]cc(C)c24)n(COC)c1`, the growth inhibition in assay [1] is 43.9%; in assay [2] it was 59.2%; in assay [3] it was 68.2%; in assay [4] it was 41.4%; in assay [5], 5.85%; in assay [6], 69.8%.

On to `O=C1CCCC2C(O)CCC[C@H]12` (stereo not given in full), for which the growth inhibition in assay [1] is -9%; in assay [2], -2.9%; in assay [3] it was -21.8%; in assay [4] it was 1%; in assay [5] it was -7.7%; in assay [6] it was -1.9%.

With `CC(C)C1N=C(N)N=C(N)N1c1ccc(Cl)c(Cl)c1` (stereo not given), the growth inhibition in assay [1] was 17.4%; in assay [2], 10.1%; in assay [3], 8%; in assay [4], -16.9%; in assay [5] it was 5.25%; in assay [6] it was 6.6%.

Consider `CC(=NNC(=S)Nc1ccccc1)c1cccc(C(C)=NNC(=S)Nc2ccccc2)n1`, for which the growth inhibition in assay [1] is -7.4%; in assay [2] it was -7.55%; in assay [3], -0.8%; in assay [4], 2.65%; in assay [5], -2.3%; in assay [6] it was 6.4%.

Consider `CC(C)(C)c1ccc(OS(=O)(=O)c2ccccc2)c(Cl)c1`, for which the growth inhibition in assay [1] was -8.25%; in assay [2], -1.15%; in assay [3] it was -1.55%; in assay [4], -14.1%; in assay [5] it was 1.5%; in assay [6], 0.85%.

Turning to `CC(C)(C)c1cc(C2OC(N)=C(O)C2=O)cc(C(C)(C)C)c1O` (stereo not given), the growth inhibition in assay [1] was 13.4%; in assay [2] it was 11.1%; in assay [3], 24.7%; in assay [4] it was 13.8%; in assay [5], 5.4%; in assay [6] it was 32.2%.

As for `C=CCSc1nc2ccc(NCn3c(=S)sc4ccccc43)cc2s1`, the growth inhibition in assay [1] is 71.7% (active); in assay [2] it was 65.2%; in assay [3] it was 85.7% (active); in assay [4] it was 47.1%; in assay [5], 41.9%; in assay [6], 56.7%.

As for `Cc1cccc(C)c1NC(=O)CCC/C(CC(=O)c1ccc(F)cc1)=N\NC(=O)C(=O)NN`, the growth inhibition in assay [1] was 20.2%; in assay [2] it was 2.7%; in assay [3] it was 2.4%; in assay [4] it was -32.1%; in assay [5] it was -4.9%; in assay [6], 19.8%.

As for `O=Cc1c[nH]c2ccccc12`, the growth inhibition in assay [1] was -7.7%; in assay [2] it was 9.95%; in assay [3] it was 22.8%; in assay [4], -15.6%; in assay [5], 1.85%; in assay [6], 6.25%.

With `CSC1C(=O)Nc2ccccc21` (stereo not given), the growth inhibition was -8.5% in assay [1]; -17.6% in assay [2]; 4.1% in assay [3]; -13.1% in assay [4]; -34.5% in assay [5]; -3% in assay [6].

Values taken from PubChem BioAssay (NCI).
